A selection: hits, their analogues and other compounds. The true share with any hit is near 0.64%.
PvdQ inh = P. aeruginosa PvdQ acylase inhibition; inhibition, % at 10 µM; actives 0.063% (n = 340,000); AID 488965; purified PvdQ acylase, fluorescence plate reader; in the data active = inhibition above about 30%, passing the limit was not always enough
AI-2 QS mod = modulators of Vibrio harveyi AI-2 quorum sensing system; Vibrio harveyi JMH597 AI-2 luminescence/OD600 ratio, 9 h; stronger effect = lower value; strain lacks LuxN and CqsS sensors; 0 = neutral-control median; activity change, % at 7.5 µM; actives 0.4% (n = 300,000); in the data active = activity change below about -75%, passing the limit was not always enough;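 also: luminescence divided by OD600 gain over 9 h not by final OD600 alone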
ERp5 block = inhibitors of human ERp5; Q15084; ERp5 insulin aggregation, absorbance 650 nm, 90 min; inhibition, % at 9.99 µM; actives 0.05% (n = 350,000);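 active = mean replicate inhibition above about 25%, with every replicate also reaching it, limit read from the data, passing the limit was not always enough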
PDI inh = inhibitors of human protein disulfide isomerase; PDI insulin aggregation turbidity, A650, 90 min; P07237; actives 0.052% (n = 350,000); inhibition, % at 10 µM;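 active = mean inhibition across replicates of 30% or more, whatever share of single replicates reach that level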
Target sequence (P07237 whole entry, looked up): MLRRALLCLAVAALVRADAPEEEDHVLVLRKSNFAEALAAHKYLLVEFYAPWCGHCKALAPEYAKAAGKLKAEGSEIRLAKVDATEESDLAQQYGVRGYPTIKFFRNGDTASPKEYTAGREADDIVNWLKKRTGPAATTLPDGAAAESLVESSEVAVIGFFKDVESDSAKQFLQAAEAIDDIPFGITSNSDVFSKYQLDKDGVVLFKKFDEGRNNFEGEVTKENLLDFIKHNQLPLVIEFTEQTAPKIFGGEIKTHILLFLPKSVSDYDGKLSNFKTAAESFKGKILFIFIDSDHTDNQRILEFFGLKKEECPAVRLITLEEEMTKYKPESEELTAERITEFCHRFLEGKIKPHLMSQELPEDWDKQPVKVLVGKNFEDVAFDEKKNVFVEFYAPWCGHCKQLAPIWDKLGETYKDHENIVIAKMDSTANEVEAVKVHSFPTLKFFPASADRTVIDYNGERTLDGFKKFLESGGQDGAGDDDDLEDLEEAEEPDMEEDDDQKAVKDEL
Vif inh = inhibitors of HIV Vif; HEK293T cells, Vif self-association by quenched fluorescence, imaging, 24 h; inhibition, % at 7.49 µM; actives 0.35% (n = 340,000); AID 602346; in the data active = inhibition above about 50%, passing the limit was not always enough
Hits are given with their value; n = inactive; u = inconclusive; x = not tested or not shown; ! = not confirmed by another sample.

SMILES	PvdQ inh	AI-2 QS mod	ERp5 block	PDI inh	Vif inh
O=C(c1cc([N+](=O)[O-])ccc1N1CCOCC1)N1CCCCC1	n	n	n	n	n
COc1ccc(C(=O)Nc2cccc([N+](=O)[O-])c2)cc1Br	n	n	x	n	74.5
C[C@H]1CN([C@@H](C)CO)C(=O)Cc2cc(NC(=O)Nc3ccc(F)cc3)ccc2O[C@H]1CN(C)CC1CC1	x	x	n	x	x
O=C(/C=C/c1ccccc1)NC(=S)NNC(=O)c1ccco1	n	u	x	n	n
CC(C)C(NC(=O)c1ccc(F)cc1)C(=O)N1CCOCC1 (stereo not given)	n	x	27.4	n	n
Cc1c(Cl)cccc1NC(=O)CC(Cc1ccccc1)C(=O)O (stereo not given)	n	n	n	n	n
COc1ccc2c3c([nH]c2c1)[C@H](CO)N(C(=O)CN(C)C)CC31CCN(CC2CCCC2)CC1	x	x	74	x	x
C[C@H](CO)N1C[C@H](C)[C@H](CN(C)C(=O)Cc2cccnc2)Oc2ncc(C#CC3(O)CCCC3)cc2C1=O	x	x	n	x	x
O=C(O)c1cc(O)c2c(c1)[C@H]([C@H]1c3cc(C(=O)O)cc(O)c3C(=O)c3c(O[C@@H]4O[C@H](CO)[C@@H](O)[C@H](O)[C@H]4O)cccc31)c1cccc(OC3O[C@H](CO)[C@@H](O)[C@H](O)[C@H]3O)c1C2=O (stereo not given in full)	n	n	n	47	n
COc1ccc(-c2cn(Cc3ccc(C(=O)c4ccccc4)cc3)nn2)cc1	x	n	n	x	x
Cc1nc(-c2cccnc2)sc1C(=O)Nc1ccc(C(F)(F)F)cc1	n	n	x	n	n
O=C(NCc1ccc(F)cc1)c1cc(C2CCCCN2C(=O)OCCF)on1 (stereo not given)	x	x	n	n	66.7
Clc1cc2c(c(CSc3nc4ccccc4n4cccc34)c1)OCOC2	n	n	n	n	76
Cc1ccc(-c2cc(-c3ccco3)c3c(N)c(C(=O)NN)oc3n2)cc1	n	n	n	n	n
NC(=O)C1=C(N=C2CCCCC2)CCCC1	n	x	n	n	65
CCCNC(=O)N1[C@H](CO)[C@H]2c3ccccc3N(C)C[C@H]21	x	x	n	x	x
Cc1cc(C(=O)OCC(=O)Nc2cccc(S(=O)(=O)N(C)C)c2)c(C)o1	n	-89	n	n	n
Cc1ccc(C(=O)NC(=S)Nc2ccccc2C(F)(F)F)cc1	n	-87.1	x	n	n
Cc1cc(C)nc(NS(=O)(=O)c2ccc(NS(=O)(=O)c3ccsc3)cc2)n1	x	n	n	n	74
Brc1nc(-c2ccccc2)nc(-c2ccccc2)c1Br	x	n	n	n	69
C=C(C(=O)c1ccccc1)C(c1ccccc1)C(C)C(=O)c1ccccc1 (stereo not given)	n	n	x	n	n
CCC(=O)N(C)C[C@H]1Oc2ncc(C#CCc3ccccc3)cc2C(=O)N([C@H](C)CO)C[C@@H]1C	x	x	n	x	x
Oc1c(C(c2ccccn2)N2CCC(Cc3ccccc3)CC2)cc(Cl)c2cccnc12 (stereo not given)	x	u	n	x	x
O=C(N[C@H]1C=C[C@H](CC(=O)N2CCc3ccccc3C2)O[C@@H]1CO)C1CC1	x	x	n	x	x
COC(=O)c1ccc(NCc2c(O)ccc(O)c2Br)cc1Cl	n	x	n	n	70
SMILES	PvdQ inh	AI-2 QS mod	ERp5 block	PDI inh	Vif inh
CCOc1cccc(C(=O)Nc2ccc(NC(=O)c3cc4ccccc4o3)c(OC)c2)c1	n	n	n	n	71.2
O=C(Nc1cnn(Cc2ccc(F)cc2)c1)c1cc(-c2cccs2)on1	n	n	n	n	57.4
CC(C)(C)NC(=O)C(c1ccncc1)N(C(=O)Cn1nnc(-c2ccc(F)cc2)n1)c1ccccc1F (stereo not given)	n	n	n	n	60.5
O=C(COC(=O)c1ccc(Br)o1)Nc1cccc(S(=O)(=O)N2CCCCC2)c1	n	x	n	n	n
Cc1noc(C)c1NC(=O)N(C)C[C@@H]1Oc2ccc(NC(=O)CCCCCC(=O)Nc3ccccc3N)cc2C(=O)N([C@H](C)CO)C[C@@H]1C	x	x	n	x	x
O=C(O)CCCCn1c(SCc2ccccc2Cl)nc2ccsc2c1=O	n	n	n	n	59
O=C(c1cc([N+](=O)[O-])ccc1N1CCOCC1)N1CCN(c2ccc([N+](=O)[O-])cc2)CC1	n	n	n	36	n
COc1cccc(C(NC(C)=O)c2ccc3cccnc3c2O)c1 (stereo not given)	n	x	n	n	n
Cc1ccc(C(=O)NNC(=S)NC(=O)c2ccccc2)cc1	n	-83.8	n	n	n
O=C(COc1ccccc1)Nc1ccc(S(=O)(=O)N2CCCC2)cc1	n	-95	n	n	n
COc1cccc(-c2cnc3c(NC=O)cc(-c4cccc(NC(C)=O)c4)cn23)c1	x	x	n	n	n
Clc1cc2c(c(Cn3cnc4ccccc43)c1)OCOC2	n	n	x	n	n
O=S(=O)(Nc1ccc(C(F)(F)F)cc1)c1cccs1	n	-84.9	n	n	n
O=C(O)c1cc(O)c2c(c1)[C@@H]([C@H]1c3cc(C(=O)O)cc(O)c3C(=O)c3c(O[C@@H]4O[C@H](CO)[C@@H](O)[C@H](O)[C@H]4O)cccc31)c1cccc(OC3O[C@H](CO)[C@@H](O)[C@H](O)[C@H]3O)c1C2=O (stereo not given in full)	n	n	n	u	n
COc1cc(Nc2nc3ccccc3n3nnnc23)cc(OC)c1OC	n	n	n	n	50
C[C@@H]1CN([C@@H](C)CO)C(=O)c2cc(NC(=O)Cc3ccccc3)ccc2O[C@H]1CN(C)Cc1ccc(C(=O)O)cc1	x	x	n	x	x
N/C(=N\OC(=O)Cc1ccc(Cl)cc1)c1ccncc1	n	n	n	n	n
CCC(=O)N1CC2(C1)[C@H](c1ccccc1)[C@@H](CO)N2CC1CCCC1	x	x	n	x	x
O=C(Nc1nc(-c2ccccn2)cs1)c1ccc(Br)s1	n	-95	x	n	n
CC(C)(C)c1cc(OC(=O)c2ccncc2)ccc1O	n	x	x	n	n
C[C@]12CC[C@H]3C(=CCc4cc(O)ccc43)[C@@H]1CCC2=O	n	n	n	33.3	n
CCOCCCn1c(=N)c(S(=O)(=O)c2ccc(C)cc2)cc2c(=O)n3cc(C)ccc3nc21	n	n	n	n	50
COc1ccc(NC(=O)Nc2ccc3c(c2)C(=O)N([C@H](C)CO)C[C@H](C)[C@@H](CN(C)C(=O)C2CCCCC2)OCCCC[C@H](C)O3)cc1	x	x	29.6	x	x
O=C(C[C@H]1C=C[C@@H](NC(=O)CC2CC2)[C@@H](CO)O1)NCc1ccc(-c2ccccc2)cc1	x	x	n	x	x
CC[C@]12c3[nH]c4cc(-c5ccco5)ccc4c3CCN1C(=O)[C@@H](CC(=O)NCc1ccco1)C[C@@H]2C(=O)N1CCN(C(=O)C2CC2)CC1	n	x	n	n	n
SMILES	PvdQ inh	AI-2 QS mod	ERp5 block	PDI inh	Vif inh
C[C@H](CO)N1C[C@H](C)[C@@H](CN(C)S(=O)(=O)c2cccs2)OCCCC[C@H](C)Oc2ccc(NC(=O)Nc3ccc4c(c3)OCO4)cc2C1=O	x	x	n	x	x
COc1ccc(-c2cc(C(=O)Nc3cnn(Cc4ccccc4C)c3)no2)cc1OC	n	n	n	n	86
Cc1ccccc1NC(=S)N(Cc1cccs1)C1CCCC1	n	n	n	n	51
O=S(=O)(NCCc1ccccc1)c1ccc(Br)s1	n	n	n	n	n
COc1cccc(CN2[C@@H]3CNC[C@H]2C3c2ccc(-c3cccc(C#N)c3)cc2)c1 (stereo not given in full)	x	x	n	x	x
C[C@@H]1CCCCO[C@@H](CN(C)C(=O)CCC(F)(F)F)[C@@H](C)CN([C@@H](C)CO)C(=O)c2cc(NS(=O)(=O)c3ccc(Cl)cc3)ccc2O1	x	x	70.2	x	x
COc1cccc(S(=O)(=O)N2CC3(CN(C(=O)Nc4cccc(F)c4)[C@H](CO)c4[nH]c5cc(OC)ccc5c43)C2)c1	x	x	69	x	x
O=C(CN1C(=O)NC2(CCc3ccccc32)C1=O)Nc1cccc(Cl)c1 (stereo not given)	n	x	n	n	n
Cc1noc(C)c1NC(=O)N(C)C[C@H]1Oc2ccc(NC(=O)c3ccncc3)cc2C(=O)N([C@H](C)CO)C[C@@H]1C	n	x	28!	n	n
Cc1noc(C)c1NC(=O)Nc1ccc2c(c1)C(=O)N([C@H](C)CO)C[C@H](C)[C@H](CN(C)C(=O)Nc1ccc(F)cc1)O2	x	x	n	x	x
